Compound activity: PubChem BioAssay, National Center for Advancing Translational Sciences (NCATS)
The list is not random: actives were taken first. Their share in the collection is about 19%.
TDP1 cell CPT = DT40-hTDP1 cell growth loss with CPT; chicken DT40 Tdp1-/-;hTDP1 cells + 20 nM CPT, ATP luminescence, 48 h; Potency, µM (highest dose often 46.2 µM), actives largely listed as inhibitors; 12% of 420,000 active; AID 686979; also: nearly all actives have a fitted effect of over 55% in size
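Cell growth measured by CellTiter-Glo luminescence after a minimum 48 h, 37 C compound exposure with 20 nM CPT in Tdp1-knockout DT40 cells stably expressing hTDP1, seeded 400/well; qHTS titration format.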
ELG1 repair inh = ELG1-dependent DNA repair inhibition | AID 504467 | HEK293T ELG1-luciferase reporter, luminescence, 16 h; DNA damage induced by 5-fluorouridine | Potency, µM (doses to about 46.1 µM), usual class: inhibitors | 2.3% of 330,000 active; also: nearly all actives have a fitted effect of over 55% in size
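In this reporter screen, reduction of luminescence relative to DMSO vehicle indicated activity. Compounds and 5-fluorouridine were added together to 2,000 cells per well, incubated for 16 hr at 37 °C, then developed with ONE-Glo.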
TDP1 cell noCPT = qHTS for Inhibitors of human tyrosyl-DNA phosphodiesterase 1 (TDP1): qHTS in cells in absence of CPT; DT40 Tdp1-/- hTDP1 cells, no CPT, ATP luminescence, 48 h; Potency, µM (top dose mostly 46.2 µM), most hits filed as inhibitors; 15% of 420,000 active; also: nearly all actives have a fitted effect of over 55% in size
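Compound effects on proliferation are scored in DT40 Tdp1-/-;hTDP1 cells in the absence of CPT. ATP levels (CellTiter-Glo luminescence) are recorded after a ≥48 hr, 37 °C incubation.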
Giardia kill = Giardia lamblia killing; Giardia lamblia trophozoite viability; activity change, % at 7.66 µM, hits read low; 0.15% of 340,000 active; AID 540267; in the data active = activity change below about -80%; inconclusive = between about -30% and that limit;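 also: parasites exposed to compound for two days anaerobically before the ATP read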
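Each well holds 100 Giardia trophozoites and compound. After two days (48 hrs) at 37 deg C in anaerobic conditions, ATP is quantified by luminescence.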
IL-1B inflam inh = blocks inflammasome-driven IL-1 beta release. 4.7% of 360,000 active. activity change, % at 57.5 µM. THP-1 LPS/ATP IL-1B secretion, AlphaLISA, 16 h; hits give low values; in the data active = activity change below about -50%; inconclusive = mostly about -30% to -49%
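Secreted IL-1B measured by AlphaLISA bead assay after 16 h compound exposure of THP-1 cells; compounds (final up to 57.5 uM) added 1 h before LPS (250 ng/mL) and ATP (1.25 mM) stimulation; lower signal means less secretion.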
TDP1 inh = blocks human tyrosyl-DNA phosphodiesterase 1 | Q9NUW8 | recombinant TDP1, AlphaScreen DNA substrate cleavage | Potency, µM (top dose mostly 130 µM), usual class: inhibitors | 0.28% of 350,000 active | AID 485290; also: nearly all actives have a fitted effect of over 40% in size
Target sequence (Q9NUW8 whole entry, looked up): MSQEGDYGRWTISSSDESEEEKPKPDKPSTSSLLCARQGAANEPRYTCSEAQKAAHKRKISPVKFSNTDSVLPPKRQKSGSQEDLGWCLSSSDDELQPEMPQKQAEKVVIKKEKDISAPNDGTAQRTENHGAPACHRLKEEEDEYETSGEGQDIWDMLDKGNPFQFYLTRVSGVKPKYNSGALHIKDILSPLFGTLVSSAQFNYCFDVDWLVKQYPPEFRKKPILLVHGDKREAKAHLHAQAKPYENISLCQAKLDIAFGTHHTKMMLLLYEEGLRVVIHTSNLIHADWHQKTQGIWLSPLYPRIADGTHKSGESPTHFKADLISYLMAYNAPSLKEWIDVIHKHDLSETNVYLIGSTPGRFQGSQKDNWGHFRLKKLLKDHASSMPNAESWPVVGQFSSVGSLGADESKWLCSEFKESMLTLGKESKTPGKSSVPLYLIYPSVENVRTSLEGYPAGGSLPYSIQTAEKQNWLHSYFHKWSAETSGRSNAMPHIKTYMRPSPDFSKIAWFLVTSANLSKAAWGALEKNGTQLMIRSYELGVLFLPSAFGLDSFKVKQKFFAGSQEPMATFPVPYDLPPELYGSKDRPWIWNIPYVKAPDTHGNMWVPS
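AlphaScreen read-out: signal falls as enzyme removes the 3' tyrosine-FITC from a 5'-biotinylated DNA oligo (15 nM, 5 min, RT). Enzyme was E. coli-made recombinant Tdp1 at 1 nM, exposed to compound for 15 min beforehand; beads 10 ug/ml, 10 min.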
Each line names hits and unclear results; the compound was inactive in the other large screens; ! = not active in a repeat. Unless noted, calls follow the shape of the dose curve; as a rule, active = well fitted curve in the direction sought with a large enough effect; inconclusive = small, poorly fitted or top-dose-only effect, or another doubt; inactive = no such curve, though single readings can be large; an effect the other way counts as inactive or inconclusive.

Cc1nc(NC2=NCN(CCCN3CCOCC3)CN2)nc2c(C)cccc12	TDP1 cell CPT inconclusive, TDP1 cell noCPT 16µM, IL-1B inflam inh -61
COc1cccc(CCNC(=O)c2cc(COc3ccc(C)c(C)c3)on2)c1OC	TDP1 cell CPT inconclusive, TDP1 cell noCPT 15µM (no result: ELG1 repair inh, Giardia kill, TDP1 inh)
COc1cccc2cc(-c3cn4cccc(C)c4n3)c(=O)oc12	TDP1 cell noCPT inconclusive (no result: ELG1 repair inh, TDP1 inh)
COc1ccc(NC(=O)CCc2c(C)nc3nc(CNC(=O)OC(C)(C)C)nn3c2C)cc1OC	none (no result: ELG1 repair inh, Giardia kill, IL-1B inflam inh)
COc1cc(-c2nc(C(=O)NC3CCCCC3)cc3c2[nH]c2ccccc23)cc(OC)c1OC	TDP1 cell CPT 16µM, ELG1 repair inh 5.8µM, TDP1 cell noCPT 23µM, IL-1B inflam inh inconclusive (no result: TDP1 inh)
O=C(/C=C/NNC(=O)c1ccc(Cl)cc1)c1ccccc1	TDP1 cell CPT inconclusive, TDP1 cell noCPT inconclusive
COc1cccc(NC(=O)Cc2nc(-c3ccccc3)sc2-c2ccc(C)cc2)c1	TDP1 cell CPT inconclusive, TDP1 cell noCPT 16.4µM
Nc1[nH]c(C(=O)c2ccccc2)c(-c2ccccc2C(F)(F)F)c1C(=O)c1cccs1	TDP1 cell CPT 23.1µM, TDP1 cell noCPT 23.1µM (no result: ELG1 repair inh, Giardia kill, TDP1 inh)
CN(Cc1ccc(OCC(O)CN(C)Cc2ccccc2)cc1)Cc1nccn1C (centres undefined)	TDP1 cell CPT inconclusive, TDP1 cell noCPT inconclusive (no result: TDP1 inh)
CNC(CC(C)C)C(=O)NC1C(=O)NC(CC(N)=O)C(=O)NC2C(=O)NC3C(=O)NC(C(=O)NC(C(=O)O)c4cc(O)cc(O)c4-c4cc3ccc4O)C(O)c3ccc(c(Cl)c3)Oc3cc2cc(c3OC2OC(CO)C(O)C(O)C2OC2CC(C)(N)C(O)C(C)O2)Oc2ccc(cc2Cl)C1O (centres undefined)	none (no result: ELG1 repair inh, TDP1 inh)
O=S(=O)(/N=C(/Nc1cccc2ccccc12)c1ccccc1)c1ccc(Br)cc1	none
CC(C)C[C@H]1CN([C@@H](Cc2ccccc2)CN2CCC[C@H]2CN2C(=O)C(=O)NC[C@@H]2Cc2ccc(O)cc2)C(=O)C(=O)N1CC1CCCCCC1	TDP1 cell CPT inconclusive, TDP1 cell noCPT 16µM, IL-1B inflam inh -89 (no result: ELG1 repair inh, Giardia kill, TDP1 inh)
O=C1C(=O)N(CNc2ccccn2)c2ccccc21	TDP1 cell CPT 2.06µM, TDP1 cell noCPT 1.64µM
Cc1noc(C)c1C(=O)OCC(=O)Nc1c(F)cccc1F	TDP1 cell CPT 16.4µM, TDP1 cell noCPT 18.4µM
COc1ccc(C2c3ccc(O)cc3Oc3ncn4nc(-c5ccccn5)nc4c32)cc1OC (centres undefined)	TDP1 cell CPT 23µM, ELG1 repair inh 21µM, TDP1 cell noCPT 18µM (no result: TDP1 inh)
COc1ccc(-c2ccc(OC)c(C3C4C=CCC(C)C4C(=O)N3Cc3ccccc3)c2)cc1 (centres undefined)	none (no result: TDP1 cell CPT, ELG1 repair inh, TDP1 cell noCPT, IL-1B inflam inh)
Cc1cc(C)nc(Nc2n[nH]c(-c3cccc4ccccc34)n2)n1	TDP1 cell CPT inconclusive, ELG1 repair inh inconclusive, TDP1 cell noCPT inconclusive
CN(C)c1cccc(C(=O)N2CCCC(CCC(=O)NCc3ccccc3F)C2)c1 (centres undefined)	TDP1 cell CPT inconclusive, ELG1 repair inh inconclusive, TDP1 cell noCPT inconclusive
CCOc1ccc(CNC(=O)Cn2c(=O)c3cccn3c3ccc(F)cc32)cc1OC	none (no result: ELG1 repair inh, Giardia kill, IL-1B inflam inh)
CCCn1c(CC)nc([N+](=O)[O-])c1Sc1ccc(C)cc1	ELG1 repair inh inconclusive, IL-1B inflam inh -68
Cc1ccccc1C(=O)Nc1cccc(C(=O)OCc2cc(=O)n3c4c(sc3n2)CCCC4)c1	TDP1 cell CPT inconclusive, TDP1 cell noCPT inconclusive (no result: ELG1 repair inh, Giardia kill, IL-1B inflam inh)
COC(=O)c1ccc(OCC(O)CN2CCN(C(=O)c3ccco3)CC2)c(OC)c1 (centres undefined)	none
CC(=O)c1ccc(N2CCN(C(=O)COc3ccc(F)cc3)CC2)c(F)c1	TDP1 cell CPT inconclusive, ELG1 repair inh inconclusive, TDP1 cell noCPT 16µM
Cc1ccc(S(=O)(=O)N2CCCc3cc(NC(=O)c4ccc(C(F)(F)F)cc4)ccc32)cc1	TDP1 cell CPT inconclusive, TDP1 cell noCPT 21µM (no result: ELG1 repair inh, Giardia kill, IL-1B inflam inh)
CCCc1cc(=O)n2nc(N3CCC(C(=O)N4CCN(c5ccc(OC)cc5)CC4)CC3)sc2n1	TDP1 cell CPT 2.6µM, TDP1 cell noCPT 5.8µM
O=C(COc1ccc(Cl)cc1)N1CCN(Cc2ccc3c(c2)OCO3)CC1	TDP1 cell CPT inconclusive, ELG1 repair inh inconclusive, TDP1 cell noCPT inconclusive, IL-1B inflam inh -51!
Cc1ccc(C2(c3ccccc3)NC(=O)N(CC(=O)NC3CCCCC3)C2=O)cc1C (centres undefined)	TDP1 cell CPT inconclusive, TDP1 cell noCPT 18µM
COc1ccc(-n2nc(C(=O)NCC(=O)N3CCN(C)CC3)c3ccccc3c2=O)cc1	none
COc1ccc(CNC(=O)CN(c2cc(C)cc(C)c2)S(=O)(=O)c2c(C)noc2C)cc1	TDP1 cell noCPT inconclusive
N#CC(C#N)c1ccnc2ccccc12	TDP1 cell CPT inconclusive, IL-1B inflam inh inconclusive (no result: ELG1 repair inh, Giardia kill, TDP1 inh)
COC(=O)c1cccc(NC(=O)Cc2nc(-c3ccccc3)sc2-c2ccc(C)cc2)c1	TDP1 cell CPT inconclusive, ELG1 repair inh inconclusive, TDP1 cell noCPT 18.4µM
O=C(OCc1ccc(Br)cc1)c1cc([N+](=O)[O-])ccc1N1CCOCC1	TDP1 cell CPT 0.731µM, TDP1 cell noCPT 0.461µM (no result: ELG1 repair inh, Giardia kill, TDP1 inh)
CCN(CC)C(=O)COc1coc(CN2CCN(c3ccccc3)CC2)cc1=O	none
CC(C)(C)n1ncc2c(=O)n(Cc3ccc(Cl)cc3Cl)cnc21	TDP1 cell CPT 16µM, TDP1 cell noCPT 15µM, IL-1B inflam inh inconclusive
O=C1CCc2cc(NS(=O)(=O)c3ccc(Cl)cc3)cc3c2N1CC3	ELG1 repair inh inconclusive (no result: TDP1 inh)
CCN(c1ccc(C)cc1)S(=O)(=O)c1nnc(NC(=O)C2CCCCC2)s1	TDP1 cell CPT inconclusive, TDP1 cell noCPT 10.3µM (no result: ELG1 repair inh, Giardia kill, IL-1B inflam inh)
